Reference: PubChem BioAssay AID1619 (SRMLSC, 2009)
In all, about 220,000 compounds went through this assay and about 830 (0.38%) were called active.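 The calls were made as follows: active = compound inhibiting the enzyme by more than half at any dose during confirmatory dose-response retesting; inconclusive = strong single-dose inhibitors picked by rank but not retested; inactive = the rest.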 These entries were drawn from the full list. Potency and affinity values are given separately.

These compounds were tested against Leucine aminopeptidase (Plasmodium falciparum (isolate 3D7)) (UniProt Q8IL11) (assay: P. falciparum M17LAP inhibitors, primary screen, biochemical, fluorogenic H-Leu-NHMec substrate, 1536-well (AID 1619;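 also: plate controls were full reaction with DMSO carrier for no effect and no enzyme background for full effect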)). Conditions: recombinant M17LAP, H-Leu-NHMec fluorogenic kinetic assay; at 30 µM; active compounds read high.
Leucine aminopeptidase (Plasmodium falciparum (isolate 3D7)), sequence (Q8IL11 whole entry, looked up): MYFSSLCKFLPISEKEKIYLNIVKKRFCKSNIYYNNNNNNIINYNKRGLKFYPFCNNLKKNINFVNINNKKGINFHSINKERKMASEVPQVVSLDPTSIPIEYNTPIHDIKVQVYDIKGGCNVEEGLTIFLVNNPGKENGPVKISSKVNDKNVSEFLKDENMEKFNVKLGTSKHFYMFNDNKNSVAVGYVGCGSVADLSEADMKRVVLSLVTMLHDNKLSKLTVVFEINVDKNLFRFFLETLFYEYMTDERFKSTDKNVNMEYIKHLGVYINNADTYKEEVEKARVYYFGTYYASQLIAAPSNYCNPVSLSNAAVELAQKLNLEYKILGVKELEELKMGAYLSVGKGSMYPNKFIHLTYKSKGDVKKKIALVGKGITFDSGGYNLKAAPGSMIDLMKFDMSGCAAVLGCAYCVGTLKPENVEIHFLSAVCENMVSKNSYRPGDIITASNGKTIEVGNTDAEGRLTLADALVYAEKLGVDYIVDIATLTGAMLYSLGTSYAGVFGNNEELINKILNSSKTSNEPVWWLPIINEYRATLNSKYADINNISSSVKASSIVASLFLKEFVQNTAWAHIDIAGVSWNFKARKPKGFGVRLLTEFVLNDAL

inhibition, inactive:
CCC(=O)Nc1ccc(C(=O)NNC(=O)C(c2ccccc2)c2ccccc2)cc1 5.41%
O=C(CNC(=O)c1ccc([N+](=O)[O-])cc1)N/N=C\c1ccc(OC(=O)c2ccccc2)cc1 -2.63%
COc1ccc(S(=O)(=O)NCCc2ccccc2)cc1 -1.2%
Cc1nn(C)cc1/C=N/NC(=O)Cn1cncn1 0.36%
C=CCN1C(=O)CC(C(=O)NC)SC1=Nc1ccc(C(=O)OCC)cc1 (stereo not drawn) 4.4%
CC(=O)Nc1c(C(=O)N2CCN(c3ccccn3)CC2)cnn1-c1ccc(C)cc1 11%
CC1=CC(C)C2C(=O)N(O)C(=O)C2C1 (stereo not drawn) 1.69%
CN(c1ccc(F)cc1)S(=O)(=O)c1ccc(Cl)c(C(=O)OCC(=O)NCc2ccco2)c1 4.4%
COc1ccc(S(=O)(=O)/N=C2/NC(=O)/C(=C\c3ccco3)S2)cc1 22.2%
COc1ccc(NS(=O)(=O)c2cccs2)c(OC)c1 -8.72%
COc1ccc(Nc2nc3ccccc3nc2NS(=O)(=O)c2cccs2)cc1 9.26%
NC1=NC(=O)/C(=C\c2ccco2)S1 25.9%
O=C1CN(C(=O)CCN2CCOCC2)C(c2ccccc2)c2cc(Br)ccc2N1 (stereo not drawn) 8.27%
Cc1cc(C=O)c(C)n1-c1ccc(Cl)c(C(=O)O)c1 14.1%
Cc1cc(/C=C2/C(=O)NN(c3ccccc3)C2=O)c(C)n1-c1ccc(O)cc1 -3.4%
CCCC(C)c1nnc(NC(=O)C(=O)OCC)s1 (stereo not drawn) 2.47%
O=C(NNC(=S)NC(=O)c1ccccc1[N+](=O)[O-])c1ccccc1[N+](=O)[O-] 51.9%
O=C(NNS(=O)(=O)c1ccccc1)c1cccnc1 1.34%
O=C(NC(=S)NNS(=O)(=O)c1ccc(Cl)cc1)c1cccnc1 20%
O=C(NC(=S)NNS(=O)(=O)c1ccccc1)c1ccc([N+](=O)[O-])cc1 21.4%
CCOC(=O)C1C(=O)C=C(Nc2ccccc2F)CC1c1ccccc1 (stereo not drawn) 10.8%
CCOC(=O)C(C(=O)OCC)N(C#N)c1nc(OC)nc(N(C)C)n1 3.46%
O=Cc1cccc(Oc2ncccn2)c1 3.35%
CCOC(=O)N1CCC(Nc2c(NCCCN(CC)CC)c(=O)c2=O)CC1 -6.21%
O=C1CCC(=O)N1c1cccc(OS(=O)(=O)c2ccccc2)c1 10.4%
Cc1cc(C(F)(F)F)n2nc(-c3cnn(C)c3C(F)(F)F)c(Br)c2n1 4.73%
O=C(Cc1ccccc1)N[C@@H](Cc1ccc(O)cc1)C(=O)O 7.55%
O=C(NCc1ccccc1)N[C@@H](Cc1ccccc1)C(=O)O 27.9%
NS(=O)(=O)c1ccc(NC(=O)N[C@@H](Cc2ccccc2)C(=O)O)cc1 9.55%
COC(=O)[C@H](Cc1ccccc1)NC(=O)NCc1cccs1 7.7%
COc1ccccc1Nc1nc2ccc(C)cc2cc1C#N 5.31%
COc1ccc(N2CCN(c3nc4ccccc4n3CC(=O)c3ccccc3)CC2)cc1 12.7%
O=C1CS/C(=C/C(=O)c2cccc(Cl)c2)N1 16%
Cc1ccc(S(=O)(=O)/C=C2\NC(=O)CS2)cc1 34.6%
O=C(O)c1ccc(/C=N/NC(=O)c2cc(-c3cccs3)nc3ccccc23)cc1 -43.1%
CC1CCC(N2CCN(c3ncccn3)CC2)CC1 (stereo not drawn) 1.15%
Cc1ccc(O)c(-c2cc(-c3ccccc3C)[nH]n2)c1 -1.23%
Cc1ccc(-c2cc(-c3ccccc3C)[nH]n2)c(O)c1 9.91%
Cc1ccc(NC(=O)CSC2=C(C#N)C(c3ccco3)C3=C(CC(C)(C)CC3=O)N2)cc1 (stereo not drawn) 1.21%
C=C(C)C(=O)Oc1ccc(N2C(=O)CCC2=O)cc1 15.3%
O=C(CSc1nc2ccccc2c(=O)n1CCCN1CCOCC1)Nc1cccc(S(=O)(=O)N2CCCCCC2)c1 -0.76%
CCOc1ccccc1NC(=O)N1CCN(S(C)(=O)=O)CC1 -3.49%
CCn1cc(CNC(=O)/C=C/c2cnn(C)c2)c(C)n1 -7.7%
Clc1ccc(-c2n[nH]c3c2CCC3)cc1Cl -3.59%
O=[N+]([O-])c1cccc(-c2ccn[nH]2)c1 0.95%
O=c1cc(O)c(-c2ccc(Cl)c(Cl)c2)c(Cl)[nH]1 4.59%
Nc1cc(-c2cccc([N+](=O)[O-])c2)[nH]n1 10.1%
Cc1ccc([N+](=O)[O-])cc1S(=O)(=O)N1CCCCC1C(=O)O (stereo not drawn) 11.7%
COc1cccc(CN2CCN(C(=O)CC(C)C)CC2)c1 -2.21%
O=C1CNC(=O)/C(=C/c2ccco2)N1 6.62%
Cc1ccc(-n2c(C)cc(/C=N/Nc3ccc([N+](=O)[O-])cn3)c2C)cc1 -7.78%
Cc1cc(/C=N/Nc2ccc([N+](=O)[O-])cn2)c(C)n1-c1ccccc1 9.51%
Cc1ccnc2nc(C(=O)NCc3cccs3)nn12 -0.8%
NS(=O)(=O)c1ccc(CCNC(=O)C2CCN(S(=O)(=O)c3c(Cl)cccc3Cl)CC2)cc1 1.28%
Cc1cc(C)cc(N(CC(=O)Nc2ccccc2C(=O)N2CCOCC2)S(C)(=O)=O)c1 -5.57%
CC#CCC(CC#CC)c1nc2ccccc2c(=O)n1N -1.78%
Cc1ccc(-c2noc(CCC(=O)NC3CCCc4ccccc43)n2)cc1 (stereo not drawn) -3.35%
Cc1ccc(Cn2ccc(NC(=O)c3cc(C4CC4)on3)n2)cc1 1.62%
Cc1ccc(Cn2ccc(NC(=O)c3cc(C)on3)n2)cc1 -2.56%
Cc1c(NC(C)c2ccccc2O)c(=O)n(-c2ccccc2)n1C (stereo not drawn) 3.02%
C/C(=C\C(=O)c1ccc(Br)cc1)Nc1ccc(Cl)cc1 -7.69%
CCc1nnc(NS(=O)(=O)c2ccc(N=Cc3c(C)[nH]n(-c4ccc(Cl)cc4)c3=O)cc2)s1 45.4%
COc1nccnc1NS(=O)(=O)c1ccc(N=Cc2c(C)[nH]n(-c3ccc(Cl)cc3)c2=O)cc1 38.5%
Cc1[nH]n(-c2ccccc2)c(=O)c1C=Nc1ccc(S(=O)(=O)Nc2nccs2)cc1 3.82%
CCc1nnc(NS(=O)(=O)c2ccc(NS(=O)(=O)c3ccc(NC(C)=O)cc3)cc2)s1 35.4%
CCc1nnc(NS(=O)(=O)c2ccc(N3C(=O)c4ccc(C(=O)O)cc4C3=O)cc2)s1 3.4%
Cc1cc(C)nc(NS(=O)(=O)c2ccc(N=Cc3c(C)[nH]n(-c4ccccc4)c3=O)cc2)n1 6.98%
COc1ccc(C(=O)Nc2ccc(S(=O)(=O)Nc3nccnc3OC)cc2)cc1OC 16.3%
Cc1ccc(-n2[nH]c(C)c(C=Nc3ccc(S(=O)(=O)Nc4nccs4)cc3)c2=O)cc1C -8.94%
O=C(CN1CCOCC1)Nc1ccccc1-c1ccccc1 -4.42%
CCOc1ccccc1N1CCN(C(=O)c2c(C)noc2C)CC1 -5.81%
CCC1CCCN1Cn1cnc2c([nH]c3ccc(C)cc32)c1=O (stereo not drawn) 0.76%
CCCc1nnc(NC(=O)CCC(=O)NCc2ccc(OC)cc2)s1 13.8%
CCCCOc1ccccc1Cn1c(=O)oc2ccc(C)cc21 -14.1%
O=C(CSc1ncccn1)n1c2c(c3ccccc31)CCCC2 0.07%
Cc1nc2ccccc2c2c1C(=O)N(C1CCCCCCC1)C2=O -2.77%
CN1C(=O)CSc2ccc(NC(=O)N3CCN(c4ccccc4)CC3)cc21 -3.56%
CC1CN(C(=O)c2ccc(N3CCCCC3)c([N+](=O)[O-])c2)CC(C)O1 (stereo not drawn) 8.04%
Cc1noc(NS(=O)(=O)c2ccc(NC(=O)c3cnc4n(c3=O)CCS4)cc2)c1C 36%
CCOc1cc(/C=N/NC(=S)Nc2ccccc2C(F)(F)F)ccc1OCC(=O)N1CCOCC1 0.32%
Cc1cc(-c2nc(-c3ccc(C(C)(C)C)cc3)no2)no1 2.57%
COCCCNC(=O)c1ccc(C2SCC(=O)N2Cc2ccco2)cc1 (stereo not drawn) 9.82%
COc1cc(SC)ccc1C(=O)NCc1ccc(C)cc1 -9.45%
CCc1nnc(NS(=O)(=O)c2ccc(N=CC3=C(O)CC(C)(C)CC3=O)cc2)s1 37.1%
CCc1nnc(NS(=O)(=O)c2ccc(N3C(=O)c4ccccc4C3=O)cc2)s1 19.2%
COc1cccc(/C=C2/NC(=O)NC2=O)c1OCC(=O)Nc1ccccc1 1.46%
Cc1ccnc2nc(C(=O)OCCOc3ccc(F)cc3)nn12 -4.95%
Cc1ccc(OCC(=O)Nc2cccc(O)c2)cc1C 17.6%
Cc1ccc(OCC(=O)Nc2cc(C(=O)O)cc(C(=O)O)c2)cc1C -17.5%
N#Cc1cc2c(nc1SCC(O)CS(=O)(=O)Cc1ccccc1)CCCC2 (stereo not drawn) 22.9%
Cc1cc(C)c(C#N)c(SCCS(=O)(=O)Cc2ccccc2)n1 -2.33%
COC(=O)N/N=C/c1cccc(OCCSc2ccc(Cl)cc2)c1 11.2%
C/C(=N\NC(=O)Cc1cccn1C)c1ccc2ccccc2c1 32.5%
C/C(=N\NC(=O)COc1ccccc1)c1ccc(O)cc1 16.8%
COc1cc(/C(C)=N/NC(=O)CSc2nc3ccccc3[nH]2)ccc1O 8.45%
C/C(=N\NC(=O)Cc1ccc(F)cc1)c1ccc(O)cc1 6.85%
C/C(=N\NC(=O)Cc1c[nH]c2ccccc12)c1ccc2ccccc2c1 -0.21%
COc1cc(/C(C)=N/NC(=O)CSc2nnc(C)s2)ccc1O -1.63%
